Screening results from PubChem BioAssay.
Hits are enriched below; roughly 6.6% of the tested compounds scored in any of these assays.
HT1080 IDH1KD tx: HT-1080 IDH1 knockdown cell toxicity (counter line) | HT-1080 IDH1 knockdown viability, ATP luminescence, 48 h | Potency, µM (series often up to 46.1 µM), most hits filed as cytotoxic | actives 2% (n = 360,000) | AID 686971
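Luminescent ATP read-out (CellTiter-Glo, 10 min at room temperature) after 48 h compound exposure at 37 °C gave viability of IDH1-knockdown HT-1080 cells. Activity was normalised to DMSO and cell-free wells, then fitted as concentration-response curves.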
KB-3-1 cytotox: KB-3-1 parental cell cytotoxicity | KB-3-1 viability, CellTiter-Glo ATP luminescence, 72 h | Potency, µM (top dose mostly 46.1 µM), usual class: cytotoxic | actives 1.4% (n = 400,000) | AID 1347075; note: nearly all actives have a fitted effect of over 60% in size
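Luminescent ATP read-out (CellTiter-Glo) measures survival of drug-naive KB-3-1 cells after 72 h compound exposure at 37 °C. Titration series was screened from lowest to highest concentration, with DMSO vehicle plates as background controls.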
HT1080NT lethal: kills 2HG-producing HT-1080-NT fibrosarcoma cells; Potency, µM (titrated, usually from 46.1 µM), most hits filed as cytotoxic; actives 1.6% (n = 360,000); HT-1080-NT fibrosarcoma viability, CellTiter-Glo ATP luminescence, 48 h;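 note: NT is the 2HG producing partner of a matched IDH1 knockdown line; nearly all actives have a fitted effect of over 55% in size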
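Toxicity toward the 2HG-producing NT line was scored as %Activity, normalised to DMSO and no-cell wells, from CellTiter-Glo luminescence after 48 hours' treatment.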
HepG2 tox-1: counter-screen for TGF-b inhibitors: cytotoxicity in HepG2 cells; HepG2 CAGA-GFP viability, ATP luminescence, 18 h; Potency, µM (series often up to 46.1 µM), most hits filed as cytotoxic; actives 0.76% (n = 410,000)
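CellTiter-Glo luminescence gave cytotoxicity after 18 hours at 37 degrees C. The cells were HepG2 CAGA-GFP in 1% FBS DMEM, stimulated with 500 pg/mL TGF-beta after compound addition. %Activity was normalised to no-cell wells (complete cell-killing) and DMSO (no toxicity), and curves were fitted and classified.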
KB-V1 MDR tox: KB-V1 MDR subline cytotoxicity. KB-V1 MDR cells viability, CellTiter-Glo, 72 h. Potency, µM (series often up to 46.1 µM), most hits filed as cytotoxic. actives 3.4% (n = 400,000); note: nearly all actives have a fitted effect of over 60% in size
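Luminescent ATP read-out (CellTiter-Glo, 10 min) measures survival of drug-selected KB-V1 MDR cells after 72 h, 37 degrees C compound exposure. Medium: phenol-red-free DMEM, 10% FBS. Values from fitted concentration-response curves.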
TGFb inhibitor: inhibitors of TGF-b signaling. HepG2 CAGA-GFP TGF-b/SMAD3 reporter, GFP fluorescence, 18 h; TGF-beta stimulated, 500 pg/mL final. Potency, µM (series often up to 46.1 µM), hits mostly inhibitors. actives 1.2% (n = 410,000). AID 588855; note: nearly all actives have a fitted effect of over 65% in size
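HEPG2 CAGA-GFP, 1000 cells/well; 2 h settle, 37 C; cpd via pin tool; TGF-b 500 pg/mL final; 18 h, 37 C; GFP imaging ex488/em500-530; %Activity normalised to -TGF-b and +DMSO controls; CRC fit, curve class.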
TGFb confirm: confirmation of TGF-b signaling inhibitors in HepG2 reporter cells | AID 720534 | Potency, µM (top dose mostly 46.1 µM), hits mostly inhibitors | shares compounds with TGFb inhibitor | actives 63% (n = 1,600) | HepG2 CAGA-GFP TGF-b reporter, GFP fluorescence, 18 h; cells stimulated with TGF-beta, 500 pg/mL; note: nearly all actives have a fitted effect of over 65% in size
HepG2 tox-2: toxic to HepG2 cells in TGF-b counterscreen; shares compounds with TGFb inhibitor; HepG2 CAGA-GFP viability, ATP luminescence, 18 h; cells stimulated with TGF-beta, 500 pg/mL; actives 27% (n = 1,600); Potency, µM (highest dose often 46.1 µM), actives largely listed as inhibitors; AID 720535; note: nearly all actives have a fitted effect of over 70% in size
CCL64 TGFb inh: orthogonal confirmation of TGF-b inhibitors in CCL64 cells. shares compounds with TGFb inhibitor. CCL64 CAGA-GFP reporter, TGF-b stimulated, GFP fluorescence, 18 h. Potency, µM (highest dose often 46.1 µM), usual class: inhibitors. actives 41% (n = 1,600). AID 720536; note: nearly all actives have a fitted effect of over 65% in size
TGFb COP inh: TGF-b inhibition validated with COP promoter | shares compounds with TGFb inhibitor | HepG2 COP-GFP TGF-b reporter, GFP fluorescence, 18 h; cells stimulated by added recombinant TGF-beta | Potency, µM (highest dose often 46.1 µM), hits mostly inhibitors | actives 3% (n = 1,600); note: nearly all actives have a fitted effect of over 70% in size
Numbers stand for hits. Calls come from the whole dose curve; as a rule, active = well fitted curve in the direction sought with a large enough effect; inconclusive = small, poorly fitted or top-dose-only effect, or another doubt; inactive = no such curve, though single readings can be large; an effect the other way counts as inactive or inconclusive.

How did COc1ccccc1CNC(=O)c1ccc(N2Cc3cccc(OC)c3Oc3ncccc32)s1 do in these assays?
KB-3-1 cytotox: inactive; HepG2 tox-1: inactive; KB-V1 MDR tox: inactive; TGFb inhibitor: inactive

How did Nc1ncnc2c1ncn2[C@@H]1O[C@H](C(=O)NCc2ccc(OC(F)(F)F)cc2)[C@@H](O)[C@H]1O do in these assays?
HT1080 IDH1KD tx: inactive; KB-3-1 cytotox: inactive; HT1080NT lethal: inactive; HepG2 tox-1: inactive; KB-V1 MDR tox: inactive; TGFb inhibitor: inconclusive; TGFb confirm: inconclusive; HepG2 tox-2: inactive; CCL64 TGFb inh: inactive; TGFb COP inh: inactive

Results for O=C(Nc1cc(Sc2ccccn2)cc([N+](=O)[O-])c1)c1ccc(Cl)cc1 ?
HT1080 IDH1KD tx: inconclusive; KB-3-1 cytotox: 20.6µM; HT1080NT lethal: inconclusive; HepG2 tox-1: inactive; KB-V1 MDR tox: inconclusive; TGFb inhibitor: 14.1µM; TGFb confirm: 11.6µM; HepG2 tox-2: inactive; CCL64 TGFb inh: 10.3µM; TGFb COP inh: inactive

How did Cc1ccc(S(=O)(=O)Nc2cccc3ccccc23)cc1 do in these assays?
HepG2 tox-1: inactive; TGFb inhibitor: inactive

What do the screens show for `O=C(Nc1cccc(Cl)c1)Nc1cc(S(=O)(=O)N2CCCCC2)ccc1Cl`?
HT1080 IDH1KD tx: 25.9µM; KB-3-1 cytotox: inconclusive; HT1080NT lethal: inconclusive; HepG2 tox-1: inactive; KB-V1 MDR tox: inconclusive; TGFb inhibitor: 10µM; TGFb confirm: 4.11µM; HepG2 tox-2: inconclusive; CCL64 TGFb inh: 4.61µM; TGFb COP inh: inactive

What do the screens show for `Cc1cc(C)c(S(=O)(=O)Nc2ccc3c4c(cccc24)CC3)c(C)c1`?
HT1080 IDH1KD tx: 1.03µM; KB-3-1 cytotox: 0.731µM; HT1080NT lethal: inconclusive; HepG2 tox-1: inactive; KB-V1 MDR tox: 1.3µM; TGFb inhibitor: 8.91µM; TGFb confirm: 11.6µM; HepG2 tox-2: inconclusive; CCL64 TGFb inh: 9.2µM; TGFb COP inh: inactive

How did O=C(Nc1cccc2cccnc12)c1ccc(Br)cc1 do in these assays?
HepG2 tox-1: inactive; TGFb inhibitor: inactive

What do the screens show for `Cc1ccc(C(=O)c2cn(CC(=O)Nc3ccc4c(c3)OCCO4)c3nc(C)ccc3c2=O)cc1`?
KB-3-1 cytotox: inactive; HepG2 tox-1: inactive; KB-V1 MDR tox: inactive; TGFb inhibitor: inconclusive

How did O=S(=O)(CCOc1ccccc1)c1nc2ccccc2[nH]1 do in these assays?
HT1080 IDH1KD tx: inconclusive; KB-3-1 cytotox: inconclusive; HT1080NT lethal: inconclusive; HepG2 tox-1: inactive; KB-V1 MDR tox: inactive; TGFb inhibitor: 15.8µM; TGFb confirm: 6.51µM; HepG2 tox-2: 23.1µM; CCL64 TGFb inh: 16.4µM; TGFb COP inh: inconclusive

What do the screens show for `Cc1ccc(S(=O)(=O)Nc2cccc3cccnc23)c([N+](=O)[O-])c1`?
HT1080 IDH1KD tx: 2.1µM; KB-3-1 cytotox: inconclusive; HT1080NT lethal: inconclusive; HepG2 tox-1: inactive; KB-V1 MDR tox: inconclusive; TGFb inhibitor: 4.5µM; TGFb confirm: inactive; HepG2 tox-2: inconclusive; CCL64 TGFb inh: inconclusive; TGFb COP inh: inactive

What do the screens show for `CC(=O)c1ccc(-c2cnc3c(NC=O)cc(-c4ccccc4Oc4ccccc4)cn23)cc1`?
HT1080 IDH1KD tx: inconclusive; KB-3-1 cytotox: 12µM; HT1080NT lethal: inconclusive; HepG2 tox-1: inactive; KB-V1 MDR tox: inconclusive; TGFb inhibitor: 11µM; TGFb confirm: inconclusive; HepG2 tox-2: inactive; CCL64 TGFb inh: inconclusive; TGFb COP inh: inactive

How did Cc1ccc2nc(-c3ccc(C)o3)c(Nc3ccc(Cl)cc3)n2c1 do in these assays?
HT1080 IDH1KD tx: inactive; HT1080NT lethal: inactive

Results for C/C(=N\NC(=O)C1COc2ccccc2O1)c1ccccn1 (stereo not drawn) ?
HT1080 IDH1KD tx: inconclusive; KB-3-1 cytotox: inconclusive; HT1080NT lethal: inconclusive; HepG2 tox-1: inactive; KB-V1 MDR tox: inconclusive; TGFb inhibitor: inconclusive; TGFb confirm: 20.6µM; HepG2 tox-2: inactive; CCL64 TGFb inh: inconclusive; TGFb COP inh: inactive

How did COCc1cn(CC[C@@H]2CC[C@@H](NC(=O)Nc3ccc4c(c3)OCO4)[C@@H](CO)O2)nn1 do in these assays?
HT1080 IDH1KD tx: inactive; KB-3-1 cytotox: inactive; HT1080NT lethal: inactive; KB-V1 MDR tox: inactive

Results for COc1ccc(-c2cc(NC(C)=O)c3ncc(-c4cccc(C(C)=O)c4)n3c2)cc1OC ?
HT1080 IDH1KD tx: inconclusive; KB-3-1 cytotox: inactive; HT1080NT lethal: inactive; HepG2 tox-1: inactive; KB-V1 MDR tox: inactive; TGFb inhibitor: inactive

Results for O=C1C(NS(=O)(=O)c2ccc(Br)cc2)=C(N2CCCCC2)C(=O)c2ccccc21 ?
HT1080 IDH1KD tx: inactive; KB-3-1 cytotox: inactive; HT1080NT lethal: inconclusive; HepG2 tox-1: inactive; KB-V1 MDR tox: inactive; TGFb inhibitor: inconclusive

How did Cc1c(C(=O)N/N=C/c2ccc(N(C)C)cc2)[nH]c2ccc(Cl)cc12 do in these assays?
HT1080 IDH1KD tx: inconclusive; KB-3-1 cytotox: 5.8µM; HT1080NT lethal: 5.8µM; HepG2 tox-1: inactive; KB-V1 MDR tox: 5.8µM; TGFb inhibitor: 4.5µM; TGFb confirm: 2.3µM; HepG2 tox-2: inactive; CCL64 TGFb inh: inconclusive; TGFb COP inh: inactive

Results for Brc1ccc2c(ccc[n+]2CCc2ccccc2)c1 ?
KB-3-1 cytotox: inconclusive; HepG2 tox-1: inactive; KB-V1 MDR tox: inactive; TGFb inhibitor: inactive
